B1: AGCAUGU (DNA:RNA)
RNA: GGGAGACCGGAAUUCAGAUUGUCCAGCAUGUUUAAAUCCCGUCGUAGCCACCA
DNA 1: CAATCTGAATTCCGGTCTCCC
DNA 2: TGGTGGCTACGACGGGATT
B2: AUGCUUG (DNA:RNA)
RNA: B1 RNA with G26U, C27G, A28C, G30U, U31G
DNA 1: CAATCTGAATTCCGGTCTCCC
DNA 2: TGGTGGCTACGACGGGATT
B3: AGCAUUG (DNA:RNA)
RNA: B1 RNA with G30U, U31G
DNA 1: CAATCTGAATTCCGGTCTCCC
DNA 2: TGGTGGCTACGACGGGATT
B4: ACCAUGC (DNA:RNA)
RNA: B1 RNA with G26C, U31C
DNA 1: CAATCTGAATTCCGGTCTCCC
DNA 2: TGGTGGCTACGACGGGATT
B5: AGCCAUG (DNA:RNA)
RNA: B1 RNA with A28C, U29A, G30U, U31G
DNA 1: CAATCTGAATTCCGGTCTCCC
DNA 2: TGGTGGCTACGACGGGATT
B6: CAGCAUA (DNA:RNA)
RNA: GGGAGACCGGAAUUCAGAUUGUCCCAGCAUAUUAAAUCCCGUCGUAGCCACCA
DNA 1: CAATCTGAATTCCGGTCTCCC
DNA 2: TGGTGGCTACGACGGGATT
B7: CAGCAUG (DNA:RNA)
RNA: B6 RNA with A31G
DNA 1: CAATCTGAATTCCGGTCTCCC
DNA 2: TGGTGGCTACGACGGGATT
B8: AGCAUGG (DNA:RNA)
RNA: B1 RNA with U31G
DNA 1: CAATCTGAATTCCGGTCTCCC
DNA 2: TGGTGGCTACGACGGGATT
B9: ACCAUGU (DNA:RNA)
RNA: B1 RNA with G26C
DNA 1: CAATCTGAATTCCGGTCTCCC
DNA 2: TGGTGGCTACGACGGGATT
B10: ACCAUGG (DNA:RNA)
RNA: B1 RNA with G26C, U31G
DNA 1: CAATCTGAATTCCGGTCTCCC
DNA 2: TGGTGGCTACGACGGGATT
B11: CAGCAUC (DNA:RNA)
RNA: B6 RNA with A31C
DNA 1: CAATCTGAATTCCGGTCTCCC
DNA 2: TGGTGGCTACGACGGGATT
B12: AUGCUGC (DNA:RNA)
RNA: B1 RNA with G26U, C27G, A28C, U31C
DNA 1: CAATCTGAATTCCGGTCTCCC
DNA 2: TGGTGGCTACGACGGGATT
B13: CAACUAC (DNA:RNA)
RNA: B6 RNA with G27A, A29U, U30A, A31C
DNA 1: CAATCTGAATTCCGGTCTCCC
DNA 2: TGGTGGCTACGACGGGATT
B14: UGACGCG (DNA:RNA)
RNA: B1 RNA with A25U, C27A, A28C, U29G, G30C, U31G
DNA 1: CAATCTGAATTCCGGTCTCCC
DNA 2: TGGTGGCTACGACGGGATT
B15: UACCGAU (DNA:RNA)
RNA: B1 RNA with A25U, G26A, A28C, U29G, G30A
DNA 1: CAATCTGAATTCCGGTCTCCC
DNA 2: TGGTGGCTACGACGGGATT
B16: GACGCUG (DNA:RNA)
RNA: B6 RNA with C25G, G27C, C28G, A29C, A31G
DNA 1: CAATCTGAATTCCGGTCTCCC
DNA 2: TGGTGGCTACGACGGGATT
B17: GGGGAUC (DNA:RNA)
RNA: B6 RNA with C25G, A26G, C28G, A31C
DNA 1: CAATCTGAATTCCGGTCTCCC
DNA 2: TGGTGGCTACGACGGGATT
B18: GGAGUCU (DNA:RNA)
RNA: B1 RNA with A25G, C27A, A28G, G30C
DNA 1: CAATCTGAATTCCGGTCTCCC
DNA 2: TGGTGGCTACGACGGGATT
B19: GGAUCUU (DNA:RNA)
RNA: B1 RNA with A25G, C27A, A28U, U29C, G30U
DNA 1: CAATCTGAATTCCGGTCTCCC
DNA 2: TGGTGGCTACGACGGGATT
B20: GGGAUCU (DNA:RNA)
RNA: B1 RNA with A25G, C27G, G30C
DNA 1: CAATCTGAATTCCGGTCTCCC
DNA 2: TGGTGGCTACGACGGGATT
B21: CGGAGUC (DNA:RNA)
RNA: B6 RNA with A26G, C28A, A29G, A31C
DNA 1: CAATCTGAATTCCGGTCTCCC
DNA 2: TGGTGGCTACGACGGGATT
B22: GGAGAUC (DNA:RNA)
RNA: B6 RNA with C25G, A26G, G27A, C28G, A31C
DNA 1: CAATCTGAATTCCGGTCTCCC
DNA 2: TGGTGGCTACGACGGGATT
B23: CGGAUCU (DNA:RNA)
RNA: B1 RNA with A25C, C27G, G30C
DNA 1: CAATCTGAATTCCGGTCTCCC
DNA 2: TGGTGGCTACGACGGGATT
B24: GUUAAUC (DNA:RNA)
RNA: B6 RNA with C25G, A26U, G27U, C28A, A31C
DNA 1: CAATCTGAATTCCGGTCTCCC
DNA 2: TGGTGGCTACGACGGGATT
B25: GGAUCUC (DNA:RNA)
RNA: B1 RNA with A25G, C27A, A28U, U29C, G30U, U31C
DNA 1: CAATCTGAATTCCGGTCTCCC
DNA 2: TGGTGGCTACGACGGGATT
B26: GGGAGUC (DNA:RNA)
RNA: B1 RNA with A25G, C27G, U29G, G30U, U31C
DNA 1: CAATCTGAATTCCGGTCTCCC
DNA 2: TGGTGGCTACGACGGGATT
B27: GCGGAUC (DNA:RNA)
RNA: B6 RNA with C25G, A26C, C28G, A31C
DNA 1: CAATCTGAATTCCGGTCTCCC
DNA 2: TGGTGGCTACGACGGGATT
B28: GGGAAUC (DNA:RNA)
RNA: B6 RNA with C25G, A26G, C28A, A31C
DNA 1: CAATCTGAATTCCGGTCTCCC
DNA 2: TGGTGGCTACGACGGGATT
B29: UAUUACU (DNA:RNA)
RNA: B6 RNA with C25U, G27U, C28U, U30C, A31U
DNA 1: CAATCTGAATTCCGGTCTCCC
DNA 2: TGGTGGCTACGACGGGATT
B30: AUAAGGU (DNA:RNA)
RNA: B1 RNA with G26U, C27A, U29G
DNA 1: CAATCTGAATTCCGGTCTCCC
DNA 2: TGGTGGCTACGACGGGATT
B31: CCGAAGU (DNA:RNA)
RNA: B1 RNA with A25C, G26C, C27G, U29A
DNA 1: CAATCTGAATTCCGGTCTCCC
DNA 2: TGGTGGCTACGACGGGATT

Residue numbers refer to the chain shown, from its start. In all, about 16,000 sequences were measured (“ka relative to ugcaugu”: median about 0.0091, highest 2% from about 0.032 on). The full list was thinned out, with the highest values kept by preference.

The target in the assay is T1, RBFOX1 RRM (Homo sapiens, UniProt Q9NWB1 109-208).
T1 sequence: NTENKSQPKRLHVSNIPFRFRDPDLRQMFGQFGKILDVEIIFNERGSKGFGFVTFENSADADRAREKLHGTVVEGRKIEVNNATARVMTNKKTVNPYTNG
Description: EMSA; HiTS-Eq, 1 nM pool, 10 min; buffer printed only for the single-RNA assays: 10 mM Tris pH 7.5, 150 mM NaCl, 3.4 mM EDTA, 0.001% NP-40, 30 C. Conditions: tags: His6 N-terminal (pET28a); label: 5' 32P. In outline: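 A pool of RNA with 7 randomized nucleotides, 5′-radiolabelled and with DNA-annealed flanks, was equilibrated at 1 nM for 10 min in 50 µL with purified RbFox RRM, wild type or mutant, across increasing protein concentrations. Free RNA was separated by 8% native PAGE, excised, reverse-transcribed, barcoded by PCR and sequenced. Relative association constants were obtained from read-count changes of each RNA species versus the control reaction and normalised to the cognate motif.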
For the molecule B1, the binding signal is 0.738 KA relative to UGCAUGU. The figure for B2 is 0.0339 KA relative to UGCAUGU; for B3 it is 0.0104 KA relative to UGCAUGU. B4: the binding signal was 0.00513 KA relative to UGCAUGU.

Consider B5, for which the binding signal was 0.0102 KA relative to UGCAUGU. The figure for B6 is 0.00331 KA relative to UGCAUGU.

For the molecule B7, the binding signal was 0.665 KA relative to UGCAUGU. The figure for B8 is 0.347 KA relative to UGCAUGU. The figure for B9 is 0.00472 KA relative to UGCAUGU; for B10 it is 0.00726 KA relative to UGCAUGU; for B11 it is 0.0124 KA relative to UGCAUGU. In the case of B12 it was 0.00746 KA relative to UGCAUGU.

With B13, the binding signal was 0.000393 KA relative to UGCAUGU. In the case of B14 it was 0.0215 KA relative to UGCAUGU; in that of B15, 0.00545 KA relative to UGCAUGU; in that of B16, 0.0241 KA relative to UGCAUGU.

Take B17: the binding signal is 0.0348 KA relative to UGCAUGU.

For B18, the binding signal was 0.0284 KA relative to UGCAUGU.

For the molecule B19, the binding signal was 0.0133 KA relative to UGCAUGU. In the case of B20 it was 0.0381 KA relative to UGCAUGU. The figure for B21 is 0.0303 KA relative to UGCAUGU; for B22 it is 0.0208 KA relative to UGCAUGU. Regarding B23, the binding signal is 0.0232 KA relative to UGCAUGU. The figure for B24 is 0.00989 KA relative to UGCAUGU; for B25 it is 0.0209 KA relative to UGCAUGU; for B26 it is 0.0339 KA relative to UGCAUGU. The figure for B27 is 0.00958 KA relative to UGCAUGU; for B28 it is 0.0328 KA relative to UGCAUGU. The figure for B29 is 0.00399 KA relative to UGCAUGU; for B30 it is 0.00979 KA relative to UGCAUGU.

For the molecule B31, the binding signal is 0.00878 KA relative to UGCAUGU.

The record behind these values is PMC9911399, “Two distinct binding modes provide the RNA-binding protein RbFox with extraordinary sequence specificity”.
